Assay results as given in PubChem BioAssay (NCATS).
Calls of active or inactive are those of the source. Where a call stands in place of a potency, no number is given. Calls follow the shape of the dose curve; as a rule, active = well fitted activation curve with a large enough effect; inconclusive = small, poorly fitted or top-dose-only effect; inactive = flat fitted curve, though single readings scatter. Peptide text beside a SMILES is read from it.

Experiment: Confirmation and Secondary Assay for Modulators of Hemoglobin Beta Chain Splicing at IVS2 654 locus (AID 910);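 also: HeLa cells stably carrying EGFP split by mutant beta-globin IVS2-654 intron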
Conditions: HeLa EGFP-654 splicing reporter, GFP fluorescence, 48 h; series mostly up to 46.1 µM
Excerpt: NIH Chemical Genomics Center [NCGC] NIH Molecular Libraries Screening Centers Network [MLSCN] MLSCN Grant: 1 X01 MH080684-01 PI Name: Dr. Ryszard Kole NCGC Assay Overview: Modulation of Alternative Splicing as Therapy Abnormal splicing is associated with a number of diseases, including cancer and genetic diseases such as cystic fibrosis, muscular dystrophy and beta-thalassemia. Alteration of disease associated splicing patterns provides a promising target for treatment. […] Mutations in the second intron of the b-globin gene at positions 654 or 705 are clinically relevant and cause mis-splicing which results in an out of frame gene product. […] EGFP-654 HeLa Cells as screen system. HeLa cell lines were stably transfected with a construct in which the EGFP (enhanced green fluorescent protein) cDNA was interrupted by the second intron of the beta-globin gene (IVS2-654). The ISV2 intron contains mutations which cause mis-splicing of EGFP and premature termination of EGFP which results in a nonfluorescent protein product. […] Expression of the transgene was driven by the CMV promoter. We concluded that a low molecular weight compound, which restored correct splicing of intron 2 would also generate functional EGFP protein, resulting in a fluorescent signal. Thus, the HeLa cells that express the EGFP-654 construct can be used for high throughput screening of a chemical library.
NCGC Assay Protocol Summary: Confirmatory Screening. Freshly thawed HeLa EGFP-654 cells were seeded in 5 ul of optimem media (Invitrogen) containing 2 % fetal calf serum (Hyclone) and 1x penicillin/streptomycin (Invitrogen) at a concentration of 500 cells per well in 1536-well plates. Cells were incubated overnight at 37C in 5% CO2. The next day, cells were treated with DMSO, 500 nM antisense ISV2 654 PNA control oligo, or library compound and allowed to grow at 37C in 5% CO2 for 2 days. The PNA oligo blocked the mutation site in the intron and allowed proper (wild type) splicing to occur, resulting in full length EGFP expression and also allowed for optimization of the assay parameters. Plates were read in the Acumen Explorer (TTP Labtech) using 488 nm laser excitation and 500-520 nm emission PMT filter in a 1 x 8 uM capture mode. Fluorescnet objects ranging in size from 5 to 250 uM were measured and the total peak GFP intensity for each well was used for data analysis. Keywords: Thalassemia, beta-thalassemia, beta-globin, EGFP, ISV2 654, ISV2 705, SSO, PNA, antisense, splicing, MLSMR, MLSCN, NIH Roadmap, qHTS, NCGC

Structure (SMILES) | Potency
O=c1[nH]c(=O)c2nc(Br)n(C3OC(CO)C(O)C3O)c2[nH]1 (stereo not given) | inactive
O=C(Cc1ccccc1)NO | inactive
CC1(C)C=Cc2cc3ccc(=O)oc3cc2O1 | inactive
Cc1c(S(=O)(=O)O)oc2c1C(=O)C(=O)c1c-2ccc2c1CCCC2(C)C | inactive
CO[C@@]1(NC(=O)CSCC#N)C(=O)N2C(C(=O)O)=C(CSc3nnnn3C)CSC21 (stereo not given in full) | inactive
CC(Oc1ccccc1)C(=O)NC1C(=O)N2C(C(=O)O)C(C)(C)S[C@@H]12 (stereo not given in full) | inactive
CC(C)CC(NC(=O)CN)C(=O)NC(Cc1ccccc1)C(=O)O (stereo not drawn) (H-Gly-Leu-Phe-OH; configuration not given here) | inactive
COc1cc2cc3c4cc(OC)c(OC)cc4cc[n+]3c(C)c2cc1OC | inactive
N#Cc1cccc(-c2cncnc2-n2ccnc2)c1 | inactive
CCCCCC1C(=O)CCC1CC(=O)OC (stereo not given) | inactive
COc1c(C(C)C)oc2cc3oc(=O)ccc3cc12 | inactive
Cc1ccc2c(c1)CC[C@H]1CC(=O)CC[C@@]21C | inactive
CCC(CCC(C)C1CCC2C3CC=C4CC(O)CC[C@@]4(C)C3CC[C@@]12C)C(C)C (stereo not given in full) | inactive
CON | inactive
CC1C(O)CC2C(C(=O)O)=CO[C@@H](O[C@H]3OC(CO)C(O)C(O)C3O)C21 (stereo not given in full) | inactive
Cc1cc(=O)c2c(O)cc(O)c(C)c2o1 | inactive
C[C@@H]1OC(OC2C(OC3CC[C@@]4(C)C5CC=C6C7CC(C)(C)CC[C@@]7(C(=O)O)CCC6(C)C5(C)CCC4[C@]3(C)CO)OCC(O)C2O)C(O)C(O)C1O (stereo not given in full) | inactive
CN1CCCC1c1cccnc1 (stereo not given) | inactive
CC(=O)[C@]1(O)CCC2C3C=C(Cl)C4=CC(=O)C5CC5[C@@]4(C)C3CC[C@]21C (stereo not given in full) | inactive
O=C(O)CN(CC(=O)O)Cc1cc2c(-c3ccccc3C(=O)O)c3cc(CN(CC(=O)O)CC(=O)O)c(=O)cc-3oc2cc1O | inactive

Structure (SMILES) | Potency
COc1ccc(CCC(=O)c2c(O)cc(OC3OC(CO)C(O)C(O)C3O[C@@H]3OC(C)C(O)C(O)C3O)cc2O)cc1O (stereo not given in full) | inactive
CC(=O)OC[C@@]1(O)C[C@]23CCC4c5ccoc5CC[C@@]4(C)C2CCC1C3 (stereo not given in full) | inactive
COc1ccc(-c2cc(=O)c3c(O)cc(O[C@@H]4OC(COC5OC(C)C(O)C(O)[C@@H]5O)C(O)C(O)C4O)cc3o2)cc1 (stereo not given in full) | inactive
CC1O[C@@H](Oc2c(-c3ccc(O)c(O)c3)oc3cc(O)cc(O)c3c2=O)C(O)C(O)C1O (stereo not given in full) | inactive
COC(=O)CC1C(C)(C)C(OC(C)=O)C2[C@H](OC(C)=O)[C@]34O[C@]2(O)[C@]1(C)C3CC[C@]1(C)C4=CC(=O)OC1c1ccoc1 (stereo not given in full) | inactive
CC(=O)OC1CC2C(C)(C)C(O)CC[C@@]2(C)C2CC[C@@]3(C)C(c4ccoc4)OC(=O)C4O[C@@]43[C@]12C (stereo not given in full) | inactive
O=C(O)c1ccc2c(c1)OCO2 | inactive
COc1cc(NS(C)(=O)=O)ccc1Cc1c2ccccc2nc2ccccc12 | inactive
COC(=O)CC1C(C)(C)C2(O)OC34CC2C(=O)[C@@]1(C)C3CC[C@]1(C)C4=CC(=O)OC1c1ccoc1 (stereo not given in full) | inactive
CC(=O)NC(CCC(=O)O)C(=O)O (stereo not given) | inactive
COc1ccc(C2CC(=O)c3c(O)cc(O[C@H]4OC(COC5OC(C)C(O)C(O)[C@@H]5O)C(O)C(O)C4O)cc3O2)cc1O (stereo not given in full) | inactive
CC(=O)OC1CC2C(C)(C)C=CC(=O)[C@@]2(C)C2CC[C@@]3(C)C(c4ccoc4)OC(=O)C4OC43[C@]12C (stereo not given in full) | inactive
Cc1cc(=O)oc2c(O)c(O)ccc12 | inactive
COC1C=CO[C@@]2(C)Oc3c(C)c(O)c4c(O)c(c(C=NN5CCN(C)CC5)c(O)c4c3C2=O)NC(=O)/C(C)=C\C=CC(C)C(O)[C@@H](C)C(O)C(C)[C@H](OC(C)=O)C1C (stereo not given in full) | inactive
COC(=O)CC1C(C)(C)C(=O)C2CC3=C(CC[C@]4(C)C3=CC(=O)OC4c3ccoc3)[C@@]1(C)C2=O (stereo not given in full) | inactive
COc1cc(C(=O)OC2CC[C@]3(C)C4CCC5[C@]6(O)CC(O)[C@]7(O)C(CN8CC(C)CCC8[C@]7(C)O)[C@]6(O)C[C@@]53O[C@]24O)cc(OC)c1OC (stereo not given in full) | inactive
O=C1CC(c2ccc(O)c(O)c2)Oc2cc(O)cc(O)c21 (stereo not given) | inactive
O=S(=O)(O)c1cc(N=C=S)ccc1/C=C/c1ccc(N=C=S)cc1S(=O)(=O)O | inactive
COc1ccc(-c2coc3cc(OC(C)=O)cc(OC(C)=O)c3c2=O)cc1 | inactive
CC(=O)OC1CC[C@]2(C)C(CC[C@@]3(C)C2C(=O)C=C2C4C(C)C(C)CC[C@@]4(C(=O)O)CCC23C)C1(C)C (stereo not given in full) | inactive
